Measurements taken from PubChem BioAssay AID1117319 (Southern Research Institute, 2015).
Screen size: about 260,000 compounds; about 1,500 (0.58%) were called active. Not shown: some 5% with an inconclusive outcome.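 The calls were made as follows: active = inhibition above a set limit at one or more doses, reproduced on every date tested; inconclusive = results disagree between test dates, or hit never tested in dose response; inactive = the rest.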 Only a sample is shown. Potency and affinity values are given separately.

biological target: Virion infectivity factor (Human immunodeficiency virus type 1 group M subtype B (isolate BH10)) + Virion infectivity factor (Human immunodeficiency virus type 1 group M subtype B (isolate BRU/LAI)) + Virion infectivity factor (Human immunodeficiency virus type 1 group M subtype B (isolate PCV12)) + Virion infectivity factor (Human immunodeficiency virus type 1 group M subtype B (isolate HXB2)) + DNA dC->dU-editing enzyme APOBEC-3G (Homo sapiens) (UniProt P69720+P69721+P69722+P69723+Q9HC16); experiment: HIV-1 Vif–A3G interaction blockers – biochemical, TR-FRET, GST-Vif 1-94, biotin-A3G peptide, dose response retest, primary screen (AID 1117319); conditions: TR-FRET GST-Vif / biotin-A3G peptide binding; active compounds read high;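 also: Vif residues 1-94 fused to GST binding biotinylated APOBEC3G peptide 110-148; 0% = full assay without inhibitor and 100% = GST in place of GST-Vif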

inhibition, inactive:
CCOC(=O)C1=C(C)N(C2CCCCC2)C(=O)C1 -5.38%
COC(=O)/C(C(C)=O)=C(/C=C/C=C/N(C)C)N(C)C 16.1%
COC(=O)\C(C(C)=O)=C(/C=C/C=C/N(C)C)N(C)C 27.9%
COCCNC(=O)c1cc(-c2ccncc2)nc2ccc(S(=O)(=O)N3CCOCC3)cc12 -13.5%
CC1(C)[C@@H](O)CC[C@]2(C)[C@H]3C(=O)C=C4[C@@H]5C[C@@](C)(C(=O)O)CC[C@]5(C)CC[C@@]4(C)[C@]3(C)CC[C@@H]12 27.5%
Cc1ccc(C2C(C#N)=C(N)Oc3cc(C)oc(=O)c32)o1 (stereo unspecified) -6.32%
Cc1ccc([C@H]2C(C#N)=C(N)Oc3cc(C)oc(=O)c32)o1 1.59%
CCCCCC(=O)NNC1CC(=O)N(c2ccccc2)C1=O (stereo unspecified) -9.34%
C[C@H](N)c1nnc(SCc2ccc(Cl)cc2Cl)o1 1.96%
CCN1C(C)=C(C)S/C1=C1\SC(=S)N(N)C1=O 7%
Cn1cc(/C=N/NC(=O)c2cc3cc(Br)ccc3o2)c2ccccc21 -7.92%
O=C(O)Cn1cc(/C=N/NC(=O)c2cc3cc(Br)ccc3o2)c2ccccc21 0.84%
COc1ccc(Cl)cc1C(=O)NNC(=O)CSc1nnc2ccccn12 -2.97%
O=C(/C=N/O)Nc1cccnc1 28.5%
COC(=O)/C=C/C(=O)Nc1cccnc1 15.1%
COc1c(OC(C)=O)ccc(/C=C/c2ccc3cccc(OCc4ccccc4)c3n2)c1[N+](=O)[O-] 5.7%
CCOc1c(OC(C)=O)ccc(/C=C/c2ccc3cccc(OC)c3n2)c1[N+](=O)[O-] 21.2%
O=C(CSCC(=O)c1ccccc1)Nc1ccccc1Cl -5.7%
COc1ccc(C(=O)Nc2cccc(-c3nnc(-c4ccco4)o3)c2)cc1 -0.63%
Oc1ccc(/C=N/NC(=S)NCCN2CCOCC2)c(O)c1 24.1%
S=C(NCCN1CCOCC1)N/N=C/c1ccccc1 0.06%
CC(=O)NCCOc1ccc(C(=O)O)cc1 -5.42%
CCCCOC(=O)n1c(=O)oc2ccc(S(=O)(=O)N3CCCCC3)cc21 -5.83%
O=[N+]([O-])c1cc(-c2ccccc2)cc([N+](=O)[O-])c1O -4.83%
O=C(O)c1cc([N+](=O)[O-])cc2ccccc12 -6.07%
Cc1cc(Cl)c2oc(C(=O)N3CCN(c4cnccn4)CC3)c(C)c2c1 2.03%
